Usually AC50 stands for the midpoint of the concentration-response curve, whichever way the signal moves.

The values that follow come from PubChem BioAssay (EPA / NIEHS).

Records with an inconclusive call do not appear. Activity calls are given as the source filed them. How the source made its calls: active means hit-call score of the fitted dose curve at least 0.9, where 1 is the maximum; inconclusive means response in the unintended direction; inactive means score below 0.9.

The nature of the test: Tanguay_ZF_120hpf_SNOU_legacy: (Legacy) Oregon State University Tanguay Lab 120 Hour Post-fertilization zebrafish Assay for Snout Malformation (AID 2283637). The method, then:
Tanguay_ZF_120hpf_legacy is a whole embryo, multiplexed endpoint assay using zebrafish larvae exposed for 120 hours post fertilization on a 96-well plate.Tanguay_ZF_120hpf_SNOU_legacy is one of one assay component(s) measured or calculated from the Tanguay_ZF_120hpf_legacy assay. It is designed to make measurements of zebrafish development as detected with brightfield microscopy of developing zebrafish embryos.Data from the assay component Tanguay_ZF_120hpf_SNOU_legacy was analyzed into 1 assay endpoints. This assay endpoint, Tanguay_ZF_120hpf_SNOU_legacy, was analyzed in the positive analysis fitting direction relative to DMSO as the negative control and baseline of activity. Using a type of morphology reporter, gain-of-signal activity can be used to understand changes in developmentals as they relate to the whole embryo. To generalize the intended target to other relatable targets, this assay endpoint is annotated to the zebrafish development intended target family, where the subfamily is embryonic snout morphogenesis.
Zebrafish husbandry: Tropical 5D wild-type adult zebrafish were housed in at an approximate density of 1000 per 100 gallon tank at the Sinnhuber Aquatic Research Laboratory, Oregon State University, Corvallis, OR. Each tank was kept at standard laboratory conditions of 28C on a 14-h light/10-h dark photoperiod in fish water consisting of reverse osmosis water supplemented with a commercially available salt (Instant Ocean). Spawning funnels were placed into the tanks the night prior, and embryos were collected and staged. To increase bioavailability, the chorion was enzymatically removed using pronase (63.6mg/ml, >/= 3.5U/mg, Sigma-Aldrich: P5147) at 4 hours post fertilization (hpf) using a custom automated dechorionator.Chemical exposures: Six hpf dechorionated embryos were placed 1 embryo per well in a 96-well plate prefilled with 90 ul of EM using automated embryo placement systems (AEPS). Ten microliters of each row of dilution plate 2 was added to 2 exposure plates. The final DMSO concentration used was 0.64% (vol/vol). Thirty-two embryos were also exposed to 5uM trimethyltin chloride (positive control). Plates were sealed to prevent evaporation and foil covered to reduce light exposure and kept in a 28C incubator. Embryos were statically exposed until 120 hpf. At 24 hpf, embryos were assessed for photomotor response using a custom photomotor response analysis tool (PRAT) and for developmental toxicity endpoints (MO24: mortality at 24 hpf, DP: developmental progression, SM: spontaneous movement, and NC: notochord distortion). At 120 hpf, locomotor activity was measured using Viewpoint Zebralab and assessed for 18 endpoints. Zebrafish acquisition and analysis program (ZAAP), a custom program designed to inventory, acquire, and manage zebrafish data, was used to collect developmental endpoints as either present or absent (i.e., binary responses were recorded). If mortality occurred for an embryo (at either 24 or 120 hpf), the non-mortality endpoints were not measured.
Consider `CCCCOCCOCCOCc1cc2c(cc1CCC)OCO2`, for which the AC50 is 7.01 µM (active).
As to `O=C(c1ccc(O)cc1O)c1ccc(O)cc1O`, the compound was called inactive.
Still for that read-out and setting: under `CCCCC(CC)CN1C(=O)C2C3C=CC(C3)C2C1=O` (stereo not given) stands “inactive”.
Turning to `CCOC(=O)NCCOc1ccc(Oc2ccccc2)cc1`, the result was inactive.
Still for that read-out and setting: in the case of `C[C@]12CC[C@@H]3c4ccc(O)cc4C[C@@H](CCCCCCCCCS(=O)CCCC(F)(F)C(F)(F)F)[C@H]3[C@@H]1CC[C@@H]2O` (stereo not given in full) it was “inactive”.
On the same count and under the same terms, under `Cc1nn(C)c(Oc2ccccc2)c1C=NOCc1ccc(C(=O)OC(C)(C)C)cc1` stands “inactive”.
As for `CCN(CC)C(=O)c1cccc(C)c1`, the call was inactive.
Take `CCOC(=O)c1ccc(O)cc1`: the AC50 is 24.5 µM (active).
`CCSC(=O)N(CC(C)C)CC(C)C`: the result was inactive.
Still for that read-out and setting: in the case of `O=C(O)C1(C(=O)Nc2ccc(Cl)cc2Cl)CC1` it was “inactive”; in that of `COc1c(Cl)ccc(Cl)c1C(=O)O`, “inactive”.
Regarding `C#C[C@]1(O)CC[C@H]2[C@@H]3CCC4=CC(=O)CC[C@@H]4[C@H]3CC[C@@]21CC`, the call was inactive.
Still for that read-out and setting: under `C[C@]12C[C@H](O)[C@H]3[C@@H](CCC4=CC(=O)CC[C@@]43C)[C@@H]1CC[C@@H]2C(=O)CO` stands “inactive”.
As to `COC(=O)CSc1cc(N=c2sc(=O)n3n2CCCC3)c(F)cc1Cl`, the compound was called inactive.
The same measure, in the same setting: in the case of `CSC(=O)c1cccc2nnsc12` it was “inactive”; in that of `CCCCOC(=O)[C@@H](C)Oc1ccc(Oc2ccc(C(F)(F)F)cn2)cc1`, “inactive”.
Turning to `N[C@@H](Cc1cc(I)c(Oc2ccc(O)c(I)c2)c(I)c1)C(=O)O`, the AC50 is 0.00111 µM (active).
Turning to `CCCOC(=O)c1ccc(C(=O)OCCC)nc1`, the compound was called inactive.
On the same count and under the same terms, in the case of `CCCN(CCC)C(=O)SCC` it was “inactive”; in that of `COCCO`, “inactive”.
Consider `CN(C)C(=O)Nc1ccc(Cl)c(Cl)c1`, for which the call was inactive.
Still for that read-out and setting: under `CCOC(=O)COc1cc(-n2ncc(C(F)(F)F)c(C)c2=O)c(F)cc1Cl` stands “inactive”; under `CCCN(CCC)c1c([N+](=O)[O-])cc(C(F)(F)F)c(N)c1[N+](=O)[O-]`, “inactive”.
Same read-out and setting: in the case of `O=C(c1ccccc1)C1CCCCC1` it was “inactive”; in that of `OB(O)O`, “inactive”.
The same measure, in the same setting: in the case of `CCCCC(CC)COC(=O)c1ccccc1C(=O)O` (stereo not given) it was “inactive”; in that of `CCC(C)OC(=O)N1CCCCC1CCO` (stereo not given), “inactive”.
For `COC(=O)c1ccccc1C(=O)O`, the result was inactive.
For the compound `CCCCOC(=O)C(C)Oc1ccc(Oc2ccc(C(F)(F)F)cn2)cc1` (stereo not given), the compound was classed as inactive.
As to `CCN(Cc1c(F)cccc1Cl)c1c([N+](=O)[O-])cc(C(F)(F)F)cc1[N+](=O)[O-]`, the call was inactive.
Consider `Oc1ccc(C(c2ccc(O)cc2)C(Cl)(Cl)Cl)cc1`, for which the concentration at half-maximal activity (AC50) is 138 µM (active).
Regarding `O=C(Nc1ccc([N+](=O)[O-])cc1Cl)c1cc(Cl)ccc1O`, the result was inactive.
Still for that read-out and setting: under `CC(C)CCCCCCc1ccc(O)cc1` stands “inactive”.
Still for that read-out and setting: under `CCCCCOC(=O)COc1cc(N2C(=O)C3=C(CCCC3)C2=O)c(F)cc1Cl` stands “inactive”.
In the case of `C#CCOC(=O)[C@@H](C)Oc1ccc(Oc2ncc(Cl)cc2F)cc1`, the outcome was inactive.
In the case of `O=C(O)c1ccccc1`, the compound was called inactive.
The same measure, in the same setting: in the case of `c1ccc2[nH]c(-c3cscn3)nc2c1` it was “inactive”.
Consider `c1ccc(Nc2ccccc2)cc1`, for which the AC50 was 36.6 µM (active).
On to `CC(=O)[C@H]1CC[C@H]2[C@@H]3CCC4=CC(=O)CC[C@]4(C)[C@H]3CC[C@]12C`, for which the call was inactive.
Same read-out and setting: under `CCOC(=O)C(C)Oc1ccc(Oc2nc3ccc(Cl)cc3o2)cc1` (stereo not given) stands “inactive”.
